# Measurements taken from PubChem BioAssay (NCATS).
# Results filed as inconclusive are left out. Where a call stands in place of a potency, no number is given. Activity calls are given as the source filed them. Calls follow the shape of the dose curve; as a rule, active = well fitted inhibition curve with a large enough effect; inconclusive = small, poorly fitted or top-dose-only effect; inactive = flat fitted curve, though single readings scatter.
# Columns and labels:
# Experiment in all cases: qHTS profiling for inhibitors of Plasmodium falciparum proliferation (AID 504749); also: nearly all actives have a fitted effect of over 60% in size
# Conditions in all cases: P. falciparum in erythrocytes, SYBR Green DNA, 72 h; series mostly up to 28.7 µM
# PC49 = test system: PC49
# Method in brief: (§1)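 P. falciparum-infected erythrocytes (0.3% parasitemia, 2.5% hematocrit) incubated with compound 72 h at 37 C, 5% CO2. Parasite DNA detected by SYBR Green after lysis, overnight at room temperature; normalised to 0.29 uM artemisinin and DMSO.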
# SC27B = test system: SC27B
# Method in brief: as §1
# TAB113 = test system: TAB113
# Method in brief: as §1
# W2 = test system: W2
# Method in brief: as §1
# TAB109 = test system: TAB109
# Method in brief: as §1
# TAB165 = test system: TAB165
# Method in brief: as §1
# PC26 = test system: PC26
# Method in brief: as §1
# Potency is read from the fitted curve at half-maximal effect.
Structure (SMILES),Potency (PC49),Potency (SC27B),Potency (TAB113),Potency (W2),Potency (TAB109),Potency (TAB165),Potency (PC26)
CCCCC(=O)O[C@]1(C(=O)CO)[C@H](C)C[C@H]2[C@@H]3CCC4=CC(=O)C=C[C@]4(C)[C@@]3(F)[C@@H](O)C[C@@]21C,inactive,inactive,inactive,13.5 µM (active),,,
COC(=O)[C@H]1[C@H]2CC3c4[nH]c5ccccc5c4CCN3C[C@@H]2CC[C@@H]1O (stereo partly specified),inactive,inactive,inactive,,inactive,inactive,
CCCCCCCCCCCCCC[n+]1ccc(C)cc1,,3.98 µM (active),3.98 µM (active),1.69 µM (active),2.24 µM (active),3.98 µM (active),4.78 µM (active)
O=S(=O)(O)c1cc(O)c2c(N=Nc3ccc(Nc4ccccc4)c4c(S(=O)(=O)O)cccc34)cc(S(=O)(=O)O)cc2c1,,inactive,,,,,
CCCCCCCCCCCC[n+]1ccc2ccccc2c1,,1.41 µM (active),1 µM (active),0.301 µM (active),0.631 µM (active),0.891 µM (active),0.953 µM (active)
Cc1c(C)c2c(c(C)c1O)CC[C@@](C)(CCC[C@@H](C)CCC[C@@H](C)CCCC(C)C)O2,inactive,inactive,inactive,inactive,,inactive,inactive
Clc1cc(Cl)c(OCC#CI)cc1Cl,,,5.01 µM (active),10.7 µM (active),11.2 µM (active),11.2 µM (active),
COc1cc(-c2ccc(-[n+]3nc(-c4ccccc4)nn3-c3ccc([N+](=O)[O-])cc3)c(OC)c2)ccc1-[n+]1nc(-c2ccccc2)nn1-c1ccc([N+](=O)[O-])cc1,,,,12 µM (active),,,15.1 µM (active)
CCCCCCOc1ccc(C(=N)N(CCCC)CCCC)c2ccccc12,,,10 µM (active),3.38 µM (active),7.94 µM (active),12.6 µM (active),
O=CCCCC=O,inactive,inactive,inactive,13.5 µM (active),inactive,,
CC[C@@]1(O)C(=O)OCc2c1cc1n(c2=O)Cc2cc3c([N+](=O)[O-])cccc3nc2-1,,5.62 µM (active),5.62 µM (active),4.78 µM (active),3.98 µM (active),3.98 µM (active),
CCCCCCCC/C=C\CCCCCCCC(=O)O,inactive,inactive,inactive,inactive,,inactive,inactive
O=S(=O)(O)O,,inactive,inactive,inactive,inactive,inactive,inactive
O=C(Nc1ccc(Br)cc1)c1cc(Br)c(Br)s1,inactive,,,,,,
COCC(=O)Nc1cc(Sc2ccccc2)ccc1N=C(NC(=O)OC)NC(=O)OC,inactive,inactive,inactive,,inactive,inactive,
CN1C(=O)CN2CCc3ccccc3C2c2cc(Cl)ccc21 (stereo unspecified),inactive,,,,,,
CC(=O)Oc1cc(C)c(OC(C)=O)c2ccccc12,,,,5.36 µM (active),,12.6 µM (active),7.57 µM (active)
C=C1C(=CC=C2CCC[C@@]3(C)[C@@H]2CC[C@H]3[C@H](C)CCCC(C)C)C[C@@H](O)C[C@@H]1O,,,,9.53 µM (active),,,inactive
CC(C)(C)C(=O)OCOC(=O)[C@@H]1N2C(=O)[C@@H](N=CN3CCCCCC3)[C@H]2SC1(C)C,inactive,inactive,inactive,,inactive,inactive,
CCOc1ccc(N=Nc2ccc(N)cc2N)cc1,inactive,,,inactive,inactive,,inactive
CN(C)CCCN1c2ccccc2C(C)(C)c2ccccc21,inactive,,,4.26 µM (active),,,
C[C@H]1C[C@H]2[C@@H]3CCC4=CC(=O)C=C[C@]4(C)[C@@]3(F)[C@@H](O)C[C@]2(C)[C@@]1(O)C(=O)CO,inactive,inactive,inactive,inactive,inactive,inactive,inactive
CCCCCCCCCCCCCCCC(=O)OCC(COC(=O)CCCCCCCCCCCCCCC)OC(=O)CCCCCCCCCCCCCCC,inactive,inactive,inactive,inactive,,inactive,inactive
CCCCCC(CC)COC(=O)CC(C(=O)OCC(CC)CCCC)S(=O)(=O)O (stereo unspecified),inactive,inactive,inactive,,inactive,inactive,
